Laboratory results reported in PubChem BioAssay AID1159580 (chemical genetic matrix, 2015).
Values joined by “and” are separate entries in the source; they are usually repeats but may differ in a detail not shown here. Equal values may be shown once. Out of some 5,500 compounds screened, about 2,000 (36%) were called active. Inconclusive results (about 18%) are left out. No stated cut-off is given here; in the data, active means normalized growth mostly below about 0.91 (no sharp cut-off); inconclusive means no clear call, values can overlap the other calls; inactive means mostly above about 0.92. The list shows a part of the results.

Assay: chemical genetic growth profiling, strain panel (AID 1159580);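 further: tested at 20 µM; growth read once vehicle control cultures reached saturation at 30 °C; 1 = growth at the plate median or of vehicle wells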
Details: S. cerevisiae deletion strains, growth OD

Which results are given for CC(=O)Nc1ccc(OC(=O)c2ccccc2O)cc1?
normalized growth (locus YAL021C, strain ccr4, stronger effect = lower value): 1 (inactive); normalized growth (locus YAL026C, strain drs2, stronger effect = lower value): 0.949 (inactive); normalized growth (locus YAL030W, strain snc1, stronger effect = lower value): 0.994 (inactive); normalized growth (locus YBL061C, strain skt5, stronger effect = lower value): 0.972 (inactive); normalized growth (locus YBR009C, strain hhf1, stronger effect = lower value): 0.862 (active); normalized growth (locus YBR021W, strain FUR4, stronger effect = lower value): 0.807 (active); normalized growth (locus YBR023C, strain chs3, stronger effect = lower value): 0.908 (active); normalized growth (locus YBR171W, strain sec66, stronger effect = lower value): 0.992 (inactive); normalized growth (locus YBR229C, strain ROT2, stronger effect = lower value): 0.98 (inactive); normalized growth (locus YBR231C, strain swc5, stronger effect = lower value): 0.992 (inactive); normalized growth (locus YBR279W, strain paf1, stronger effect = lower value): 0.939 (inactive); normalized growth (locus YCL011C, strain gbp2, stronger effect = lower value): 0.87 (active); normalized growth (locus YCL016C, strain dcc1, stronger effect = lower value): 0.91 (active); normalized growth (locus YCL029C, strain bik1, stronger effect = lower value): 0.954 (inactive); normalized growth (locus YCL061C, strain MRC1, stronger effect = lower value): 0.917 (active); normalized growth (locus YCL069W, strain vba3, stronger effect = lower value): 0.908 (active); normalized growth (locus YCR088W, strain abp1, stronger effect = lower value): 0.929 (inactive); normalized growth (locus YDL005C, strain med2, stronger effect = lower value): 0.996 (inactive); normalized growth (locus YDL035C, strain GPR1, stronger effect = lower value): 0.911 (inactive); normalized growth (locus YDL040C, strain nat1, stronger effect = lower value): 0.99 (inactive); normalized growth (locus YDL074C, strain BRE1, stronger effect = lower value): 0.788 (inactive); normalized growth (locus YDL101C, strain DUN1, stronger effect = lower value): 0.947 (inactive); normalized growth (locus YDL134C, strain PPH21, stronger effect = lower value): 0.878 (active); normalized growth (locus YDL185W, strain tfp1, stronger effect = lower value): 0.954 (inactive); normalized growth (locus YDL192W, strain arf1, stronger effect = lower value): 0.967 (inactive); normalized growth (locus YDR001C, strain nth1, stronger effect = lower value): 0.959 (inactive); normalized growth (locus YDR069C, strain doa4, stronger effect = lower value): 0.999 (inactive); normalized growth (locus YDR101C, strain arx1, stronger effect = lower value): 0.937 (inactive); normalized growth (locus YDR137W, strain rgp1, stronger effect = lower value): 0.958 (inactive); normalized growth (locus YDR159W, strain sac3, stronger effect = lower value): 0.842 (active); normalized growth (locus YDR162C, strain NBP2, stronger effect = lower value): 0.943 (inactive); normalized growth (locus YDR195W, strain ref2): 1.15 [resistant] (active); normalized growth (locus YDR297W, strain sur2, stronger effect = lower value): 0.977 (inactive); normalized growth (locus YDR318W, strain mcm21, stronger effect = lower value): 0.93 (inactive); normalized growth (locus YDR334W, strain swr1, stronger effect = lower value): 0.962 (inactive); normalized growth (locus YDR335W, strain msn5, stronger effect = lower value): 0.977 (inactive); normalized growth (locus YDR388W, stronger effect = lower value): 0.944 (inactive); normalized growth (locus YDR392W, strain spt3, stronger effect = lower value): 0.712 (active); normalized growth (locus YDR502C, strain sam2, stronger effect = lower value): 0.913 (active); normalized growth (locus YEL003W, strain gim4, stronger effect = lower value): 0.978 (inactive); normalized growth (locus YEL037C, strain rad23, stronger effect = lower value): 0.968 (inactive); normalized growth (locus YEL061C, strain CIN8 (second series), stronger effect = lower value): 0.971 (inactive); normalized growth (locus YEL061C, strain CIN8, stronger effect = lower value): 0.98 (inactive); normalized growth (locus YER015W, strain faa2, stronger effect = lower value): 0.934 (inactive); normalized growth (locus YER016W, strain bim1, stronger effect = lower value): 0.933 (inactive); normalized growth (locus YER110C, stronger effect = lower value): 0.951 (inactive); normalized growth (locus YER111C, strain swi4, stronger effect = lower value): 0.991 (inactive); normalized growth (locus YER155C, strain BEM2 (second series), stronger effect = lower value): 0.765 (active); normalized growth (locus YER155C, strain BEM2, stronger effect = lower value): 0.945 (inactive); normalized growth (locus YER167W, strain BCK2, stronger effect = lower value): 0.873 (active); normalized growth (locus YFR010W, strain ubp6, stronger effect = lower value): 0.944 (inactive); normalized growth (locus YGL078C, strain dbp3, stronger effect = lower value): 0.97 (inactive); normalized growth (locus YGL086W, strain mad1, stronger effect = lower value): 0.935 (inactive); normalized growth (locus YGL167C, strain pmr1, stronger effect = lower value): 1.01 (inactive); normalized growth (locus YGL173C, strain kem1, stronger effect = lower value): 0.959 (inactive); normalized growth (locus YGL227W, strain vid30, stronger effect = lower value): 0.959 (inactive); normalized growth (locus YGL240W, strain doc1, stronger effect = lower value): 0.882 (active); normalized growth (locus YGL248W, strain PDE1, stronger effect = lower value): 0.904 (inactive); normalized growth (locus YGL253W, strain hxk2, stronger effect = lower value): 0.879 (active); normalized growth (locus YGR078C, strain PAC10, stronger effect = lower value): 0.848 (active); normalized growth (locus YGR135W, strain pre9, stronger effect = lower value): 0.847 (active); normalized growth (locus YGR252W, strain gcn5, stronger effect = lower value): 0.608 (active); normalized growth (locus YHR013C, strain ard1, stronger effect = lower value): 0.915 (inactive); normalized growth (locus YHR027C, strain rpn1, stronger effect = lower value): 0.945 (inactive); normalized growth (locus YHR030C, strain SLT2, stronger effect = lower value): 0.968 (inactive) and 0.921 (inactive); normalized growth (locus YHR079C, strain IRE1 (second series), stronger effect = lower value): 0.927 (inactive); normalized growth (locus YHR079C, strain IRE1, stronger effect = lower value): 0.904 (inactive); normalized growth (locus YHR094C, strain hxt1, stronger effect = lower value): 0.954 (inactive); normalized growth (locus YHR129C, strain ARP1, stronger effect = lower value): 0.948 (inactive); normalized growth (locus YHR142W, strain chs7, stronger effect = lower value): 0.803 (active); normalized growth (locus YHR200W, strain rpn10, stronger effect = lower value): 0.934 (inactive); normalized growth (locus YIL066C, strain RNR3, stronger effect = lower value): 0.89 (inactive); normalized growth (locus YIL073C, strain SPO22, stronger effect = lower value): 0.854 (inactive); normalized growth (locus YIL125W, strain kgd1, stronger effect = lower value): 0.95 (inactive); normalized growth (locus YIR030C, strain dcg1, stronger effect = lower value): 0.933 (inactive); normalized growth (locus YJL092W, strain hpr5, stronger effect = lower value): 0.946 (inactive); normalized growth (locus YJL095W, strain BCK1 (second series), stronger effect = lower value): 0.96 (inactive); normalized growth (locus YJL095W, strain BCK1, stronger effect = lower value): 0.738 (active) and 0.924 (inactive); normalized growth (locus YJL115W, strain asf1, stronger effect = lower value): 0.989 (inactive); normalized growth (locus YJL129C, strain trk1, stronger effect = lower value): 0.974 (inactive); normalized growth (locus YJL134W, strain LCB3, stronger effect = lower value): 0.985 (inactive); normalized growth (locus YJL154C, strain vps35, stronger effect = lower value): 0.985 (inactive); normalized growth (locus YJL164C, strain tpk1, stronger effect = lower value): 0.897 (active); normalized growth (locus YJL166W, strain qcr8, stronger effect = lower value): 0.952 (inactive); normalized growth (locus YJL168C, strain set2, stronger effect = lower value): 0.958 (inactive); normalized growth (locus YJL187C, strain SWE1 (second series), stronger effect = lower value): 0.93 (inactive); normalized growth (locus YJL187C, strain SWE1, stronger effect = lower value): 0.985 (inactive); normalized growth (locus YJR043C, strain POL32, stronger effect = lower value): 0.754 (active)
